Measurements reported in a collection of fitness landscapes (doi:10.1016/j.celrep.2020.107928).
In all, about 81,000 sequences were measured (“one-hybrid fitness for binding parS DNA”: median about -0.17, highest 2% from about 0.51 on). The sample as a whole holds a higher share of the highest values than the screen did.

B1: Caulobacter ParB omega fusion; a variant is named by its letters at X, in order, B8GW30 (parent)
chain: MESVVVGEPGMSEGRRGLGRGLSALLGEVDAAPAQAPGEQLGGSREAPIEILQRNPDQPRRTFREEDLEDLSNSIREKGVLQPILVRPSPDTAGEYQIVAGERAWRAAQRAGLKTVPIMVRELDDLAVLEIGIIENVQRADLNVLEEALSYKVLMEKFERTQENIAQTIGKSXSHVANXMRLLXLPDEVQSYLVSGELTAXHARAIAAAADPVALAKQIIEGGLSVRETEALARKAPNLSAGKSKGGRPPRVKDTDTQALESDLSSVLGLDVSIDHRGSTGTLTITYATLEQLDDLCNRLTRGI

Variants of: B1
Test: one-hybrid fitness for binding parS DNA (scaled: cognate 1, non-cognate 0); higher = stronger binding
Conditions: with parS DNA site
How it was run: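 Bacterial one-hybrid selection in E. coli USO rpoZ- hisB- pyrF- with a HIS3 reporter carrying the site 19 bp from the promoter, screening Caulobacter ParB libraries with four specificity codons randomised (NNS). Cells grew 48 hours at 37°C on M9-minus-histidine plus 0.1 mM IPTG and 5 mM 3-AT. Plasmids before and after selection were Illumina-sequenced, three replicate libraries pooled, and variants under 10 reads dropped. Fitness is the log change in variant-to-wild-type read ratio, rescaled to cognate 1, non-cognate 0.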

one-hybrid fitness for binding parS DNA, 0.803:
RGQS

one-hybrid fitness for binding parS DNA, ≤ 0.2:
QPVT
TWLF
MFNG
MAAA
NWPE
TFVS
VVQN
YPYG
IVTG
LDGI
ACHY
RLWD
RLGP
RLYD
RLGD
YVWS
YNKG
RRYE
YFLW
GWSG
SAAF
VKNG
AELV
GLPW
PMAN
YMPP
KVPK
RLDH
QGEI
TFSF
YFFS
RGWN
RGCN
RGGN
RGCD
RGWD
RGCQ
RGGP
SEDR
YADT
KCCV
VDHL
DLCC
SLAM
NYMG
RGSD
RGHF
RGIN
RGIH
TPNI
SATH
HPWF
TRNA
QQAP
AFMD
PRPT
LTYS
WIST
RGNF
RGQD
RGPT
LTFV
QTHV
HQLT
QKHC
SLYD
GLTA
CINY
YKSG
PKIS
EFPF
DVWS

one-hybrid fitness for binding parS DNA, 0.443:
RLWN

one-hybrid fitness for binding parS DNA, 0.416:
RLDN

one-hybrid fitness for binding parS DNA, 0.218:
RGSN

one-hybrid fitness for binding parS DNA, 0.226:
RGSY

one-hybrid fitness for binding parS DNA, 0.733:
RGGS

one-hybrid fitness for binding parS DNA, 0.601:
RGST

one-hybrid fitness for binding parS DNA, 0.44:
RLLN

one-hybrid fitness for binding parS DNA, 1.03:
RLWS

one-hybrid fitness for binding parS DNA, 0.609:
RGNT

one-hybrid fitness for binding parS DNA, 0.981:
RLGS

one-hybrid fitness for binding parS DNA, 0.849:
RGSS

one-hybrid fitness for binding parS DNA, 0.519:
RGHT

one-hybrid fitness for binding parS DNA, 0.51:
RGCT

one-hybrid fitness for binding parS DNA, 0.487:
RLYN

one-hybrid fitness for binding parS DNA, 0.249:
RGQN

one-hybrid fitness for binding parS DNA, 0.248:
RLLH

one-hybrid fitness for binding parS DNA, 1.01:
RLDS

one-hybrid fitness for binding parS DNA, 0.371:
RGDT

one-hybrid fitness for binding parS DNA, 0.595:
RGCS

one-hybrid fitness for binding parS DNA, 1.05:
RLLS

one-hybrid fitness for binding parS DNA, 0.58:
RGQT

one-hybrid fitness for binding parS DNA, 1.04:
RLYS

one-hybrid fitness for binding parS DNA, 0.676:
RGRT

one-hybrid fitness for binding parS DNA, 0.524:
RGIS

one-hybrid fitness for binding parS DNA, 0.475:
RGYT

one-hybrid fitness for binding parS DNA, 0.573:
RGWS
